Measured values published in PMC8384837, “Expanding the binding specificity for RNA recognition by a PUF domain”.

What was measured:
Test in all cases: yeast three-hybrid, YBZ-1, SC-Leu-His + 0.5 mM 3-AT, 4 days
Details in all cases: tags: N-Gal4 AD-HA kept; label: inside an RPR1-promoter hybrid RNA with tandem MS2 sites; ssRNA
PUM1 PUF domain R4-ACS = PUM1 PUF domain R4-ACS (Homo sapiens, UniProt Q14671 828-1176, N971A;H972C;Q975S)
Summary of the method: (§1)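 The interaction score is the log change in variant frequency from input to selection. Scores were computed in log2 with a pseudocount of 1 for absent variants, using Illumina sequencing of PCR-amplified repeat regions. The input came from four days on SC-Leu and the selection from four days on SC-Leu-His + 0.5 mM 3-AT. The cells were strain YBZ-1 (LexA–MS2 coat fusion, HIS3 reporter) co-expressing Pumilio-1 PUF domain libraries and matching RNA elements from a centromeric plasmid.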

PUM1 PUF domain R4-GFP = PUM1 PUF domain R4-GFP (Homo sapiens, UniProt Q14671 828-1176, N971G;H972F;Q975P)
Sequence of PUM1 PUF domain R4-GFP (Q14671 828-1176 N971G/H972F/Q975P): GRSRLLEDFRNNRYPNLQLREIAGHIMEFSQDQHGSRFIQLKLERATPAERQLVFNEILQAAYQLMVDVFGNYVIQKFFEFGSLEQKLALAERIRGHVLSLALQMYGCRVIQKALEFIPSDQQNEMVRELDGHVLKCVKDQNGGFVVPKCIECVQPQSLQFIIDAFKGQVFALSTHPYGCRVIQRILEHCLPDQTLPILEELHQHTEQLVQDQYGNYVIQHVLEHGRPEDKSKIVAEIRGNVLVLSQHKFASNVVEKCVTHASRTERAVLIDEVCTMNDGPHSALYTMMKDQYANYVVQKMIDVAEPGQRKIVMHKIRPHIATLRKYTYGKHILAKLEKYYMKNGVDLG
Summary of the method: as §1

PUM1 PUF domain R4-APA = PUM1 PUF domain R4-APA (Homo sapiens, UniProt Q14671 828-1176, N971A;H972P;Q975A)
Summary of the method: as §1

PUM1 PUF domain R6-RWG = biological target: T1, PUM1 PUF domain R6-RWG (Homo sapiens, UniProt Q14671 828-1176, N1043R;Y1044W;Q1047G)
T1 sequence: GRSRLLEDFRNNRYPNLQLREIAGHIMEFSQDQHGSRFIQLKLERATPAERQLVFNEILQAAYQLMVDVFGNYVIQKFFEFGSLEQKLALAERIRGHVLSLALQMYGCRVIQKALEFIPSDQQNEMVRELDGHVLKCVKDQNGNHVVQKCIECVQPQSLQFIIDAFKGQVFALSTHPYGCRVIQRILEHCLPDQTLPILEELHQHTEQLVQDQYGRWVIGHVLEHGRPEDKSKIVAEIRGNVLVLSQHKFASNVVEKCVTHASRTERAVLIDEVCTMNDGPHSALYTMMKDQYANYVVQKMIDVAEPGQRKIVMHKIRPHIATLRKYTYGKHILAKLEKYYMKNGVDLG
Summary of the method: as §1

PUM1 PUF domain R3-TRS = PUM1 PUF domain R3-TRS (Homo sapiens, UniProt Q14671 828-1176, C935T;Q939S)
Sequence of PUM1 PUF domain R3-TRS (Q14671 828-1176 C935T/Q939S): as the sequence (Q14671 828-1176 N971G/H972F/Q975P) above, with C108T, Q112S, G144N, F145H, P148Q counted along it
Summary of the method: as §1

PUM1 PUF domain R3-PHQ = PUM1 PUF domain R3-PHQ (Homo sapiens, UniProt Q14671 828-1176, C935P;R936H)
Sequence of PUM1 PUF domain R3-PHQ (Q14671 828-1176 C935P/R936H): as the sequence (Q14671 828-1176 N971G/H972F/Q975P) above, with C108P, R109H, G144N, F145H, P148Q counted along it
Summary of the method: as §1

PUM1 PUF domain R8-PWW = PUM1 PUF domain R8-PWW (Homo sapiens, UniProt Q14671 828-1176, N1122P;Y1123W;Q1126W)
Sequence of PUM1 PUF domain R8-PWW (Q14671 828-1176 N1122P/Y1123W/Q1126W): as the sequence (Q14671 828-1176 N971G/H972F/Q975P) above, with G144N, F145H, P148Q, N295P, Y296W, Q299W counted along it
Summary of the method: as §1

PUM1 PUF domain R3-LYL = PUM1 PUF domain R3-LYL (Homo sapiens, UniProt Q14671 828-1176, C935L;R936Y;Q939L)
Sequence of PUM1 PUF domain R3-LYL (Q14671 828-1176 C935L/R936Y/Q939L): as the sequence (Q14671 828-1176 N971G/H972F/Q975P) above, with C108L, R109Y, Q112L, G144N, F145H, P148Q counted along it
Summary of the method: as §1

PUM1 PUF domain R4-VGL = PUM1 PUF domain R4-VGL (Homo sapiens, UniProt Q14671 828-1176, N971V;H972G;Q975L)
Summary of the method: as §1

PUM1 PUF domain R3-GCW = PUM1 PUF domain R3-GCW (Homo sapiens, UniProt Q14671 828-1176, C935G;R936C;Q939W)
Summary of the method: as §1

PUM1 PUF domain R4-GRI = PUM1 PUF domain R4-GRI (Homo sapiens, UniProt Q14671 828-1176, N971G;H972R;Q975I)
Summary of the method: as §1

PUM1 PUF domain R3-RSQ = PUM1 PUF domain R3-RSQ (Homo sapiens, UniProt Q14671 828-1176, C935R;R936S)
Sequence of PUM1 PUF domain R3-RSQ (Q14671 828-1176 C935R/R936S): as the sequence (Q14671 828-1176 N971G/H972F/Q975P) above, with C108R, R109S, G144N, F145H, P148Q counted along it
Summary of the method: as §1

PUM1 PUF domain R3-MWP = PUM1 PUF domain R3-MWP (Homo sapiens, UniProt Q14671 828-1176, C935M;R936W;Q939P)
Sequence of PUM1 PUF domain R3-MWP (Q14671 828-1176 C935M/R936W/Q939P): as the sequence (Q14671 828-1176 N971G/H972F/Q975P) above, with C108M, R109W, Q112P, G144N, F145H, P148Q counted along it
Summary of the method: as §1

PUM1 PUF domain R3-RRG = PUM1 PUF domain R3-RRG (Homo sapiens, UniProt Q14671 828-1176, C935R;Q939G)
Summary of the method: as §1

PUM1 PUF domain R5-KSC = PUM1 PUF domain R5-KSC (Homo sapiens, UniProt Q14671 828-1176, C1007K;R1008S;Q1011C)
Summary of the method: as §1

PUM1 PUF domain R7-RPV = PUM1 PUF domain R7-RPV (Homo sapiens, UniProt Q14671 828-1176, S1079R;N1080P;E1083V)
Sequence of PUM1 PUF domain R7-RPV (Q14671 828-1176 S1079R/N1080P/E1083V): as the sequence (Q14671 828-1176 N971G/H972F/Q975P) above, with G144N, F145H, P148Q, S252R, N253P, E256V counted along it
Summary of the method: as §1

PUM1 PUF domain R5-IHR = PUM1 PUF domain R5-IHR (Homo sapiens, UniProt Q14671 828-1176, C1007I;R1008H;Q1011R)
Summary of the method: as §1

PUM1 PUF domain R5-KHV = PUM1 PUF domain R5-KHV (Homo sapiens, UniProt Q14671 828-1176, C1007K;R1008H;Q1011V)
Summary of the method: as §1

PUM1 PUF domain R7-ERA = PUM1 PUF domain R7-ERA (Homo sapiens, UniProt Q14671 828-1176, S1079E;N1080R;E1083A)
Summary of the method: as §1

PUM1 PUF domain R4-ERQ = PUM1 PUF domain R4-ERQ (Homo sapiens, UniProt Q14671 828-1176, N971E;H972R)
Sequence of PUM1 PUF domain R4-ERQ (Q14671 828-1176 N971E/H972R): as the sequence (Q14671 828-1176 N971G/H972F/Q975P) above, with G144E, F145R, P148Q counted along it
Summary of the method: as §1

Sequence of PUM1 PUF domain R4-ACS (Q14671 828-1176 N971A/H972C/Q975S): as the sequence (Q14671 828-1176 N971G/H972F/Q975P) above, with G144A, F145C, P148S counted along it

Question: Which results are given for “GGCUAGAACUAGUGGAUCCCCCGGCGCCCGGCGGCUCGAGCCCGGGUAAGUGUAUAUAGUCUGCAUGCCGCCGGGCGCCAUGCCUGCAGGUCGACUCUAGAAAACAUG”?
Answer: binding signal (PUM1 PUF domain R4-ACS): 1.22 log2 enrichment (interaction score); binding signal (PUM1 PUF domain R4-GFP): 5.97 log2 enrichment (interaction score); binding signal (PUM1 PUF domain R4-APA): 2.47 log2 enrichment (interaction score)

Question: “GGCUAGAACUAGUGGAUCCCCCGGCGCCCGGCGGCUCGAGCCCGGGUAAGUGAAAAUAGUCUGCAUGCCGCCGGGCGCCAUGCCUGCAGGUCGACUCUAGAAAACAUG” was tested. Which binding signal (PUM1 PUF domain R6-RWG) did it give?
Answer: 3.42 log2 enrichment (interaction score)

Question: How did the binding signal (PUM1 PUF domain R4-ACS) turn out when “GGCUAGAACUAGUGGAUCCCCCGGCGCCCGGCGGCUCGAGCCCGGGUAAGUGUAAAUAGUCUGCAUGCCGCCGGGCGCCAUGCCUGCAGGUCGACUCUAGAAAACAUG” was run?
Answer: 2.98 log2 enrichment (interaction score)

Question: What about the binding signal (PUM1 PUF domain R4-GFP) of the same sequence?
Answer: 4.75 log2 enrichment (interaction score)

Question: What about the binding signal (PUM1 PUF domain R3-TRS) of the same sequence?
Answer: 4.62 log2 enrichment (interaction score)

Question: And the binding signal (PUM1 PUF domain R3-PHQ)?
Answer: 4.19 log2 enrichment (interaction score)

Question: And the binding signal (PUM1 PUF domain R8-PWW)?
Answer: 3.57 log2 enrichment (interaction score)

Question: And the binding signal (PUM1 PUF domain R3-LYL)?
Answer: 4.43 log2 enrichment (interaction score)

Question: And the binding signal (PUM1 PUF domain R4-VGL)?
Answer: 3.22 log2 enrichment (interaction score)

Question: And the binding signal (PUM1 PUF domain R3-GCW)?
Answer: 1.82 log2 enrichment (interaction score)

Question: What about the binding signal (PUM1 PUF domain R4-GRI) of the same sequence?
Answer: 3.58 log2 enrichment (interaction score)

Question: What about the binding signal (PUM1 PUF domain R4-APA) of the same sequence?
Answer: 4.16 log2 enrichment (interaction score)

Question: And the binding signal (PUM1 PUF domain R6-RWG)?
Answer: 5.05 log2 enrichment (interaction score)

Question: What does the source list for “GGCUAGAACUAGUGGAUCCCCCGGCGCCCGGCGGCUCGAGCCCGGGUAAGUGUAAUUAGUCUGCAUGCCGCCGGGCGCCAUGCCUGCAGGUCGACUCUAGAAAACAUG”?
Answer: binding signal (PUM1 PUF domain R3-RSQ): 4.22 log2 enrichment (interaction score); binding signal (PUM1 PUF domain R3-TRS): 1.31 log2 enrichment (interaction score); binding signal (PUM1 PUF domain R3-MWP): 3.31 log2 enrichment (interaction score); binding signal (PUM1 PUF domain R3-LYL): 3.45 log2 enrichment (interaction score); binding signal (PUM1 PUF domain R3-GCW): 3.22 log2 enrichment (interaction score); binding signal (PUM1 PUF domain R3-RRG): 3.82 log2 enrichment (interaction score)

Question: “GGCUAGAACUAGUGGAUCCCCCGGCGCCCGGCGGCUCGAGCCCGGGUAAGUGUCAAUAGUCUGCAUGCCGCCGGGCGCCAUGCCUGCAGGUCGACUCUAGAAAACAUG” was tested. Which binding signal (PUM1 PUF domain R5-KSC) did it give?
Answer: 5.14 log2 enrichment (interaction score)

Question: Which binding signal (PUM1 PUF domain R7-RPV) does the source give for “GGCUAGAACUAGUGGAUCCCCCGGCGCCCGGCGGCUCGAGCCCGGGUAAGUUUAAAUAGUCUGCAUGCCGCCGGGCGCCAUGCCUGCAGGUCGACUCUAGAAAACAUG” here?
Answer: 3.09 log2 enrichment (interaction score)

Question: For “GGCUAGAACUAGUGGAUCCCCCGGCGCCCGGCGGCUCGAGCCCGGGUAAGUGUUAAUAGUCUGCAUGCCGCCGGGCGCCAUGCCUGCAGGUCGACUCUAGAAAACAUG”, which binding signal (PUM1 PUF domain R5-IHR) is on record?
Answer: 3.52 log2 enrichment (interaction score)

Question: What about the binding signal (PUM1 PUF domain R5-KHV) of the same sequence?
Answer: 2.08 log2 enrichment (interaction score)

Question: And the binding signal (PUM1 PUF domain R5-KSC)?
Answer: 2.38 log2 enrichment (interaction score)

Question: For “GGCUAGAACUAGUGGAUCCCCCGGCGCCCGGCGGCUCGAGCCCGGGUAAGUCUAAAUAGUCUGCAUGCCGCCGGGCGCCAUGCCUGCAGGUCGACUCUAGAAAACAUG”, which binding signal (PUM1 PUF domain R7-RPV) is on record?
Answer: 1.08 log2 enrichment (interaction score)

Question: And the binding signal (PUM1 PUF domain R7-ERA)?
Answer: 2.68 log2 enrichment (interaction score)

Question: Which results are given for “GGCUAGAACUAGUGGAUCCCCCGGCGCCCGGCGGCUCGAGCCCGGGUAAGUGUACAUAGUCUGCAUGCCGCCGGGCGCCAUGCCUGCAGGUCGACUCUAGAAAACAUG”?
Answer: binding signal (PUM1 PUF domain R4-ACS): 1.22 log2 enrichment (interaction score); binding signal (PUM1 PUF domain R4-ERQ): 2.62 log2 enrichment (interaction score); binding signal (PUM1 PUF domain R4-GFP): 5.41 log2 enrichment (interaction score); binding signal (PUM1 PUF domain R4-APA): 1.33 log2 enrichment (interaction score)

Question: How did the binding signal (PUM1 PUF domain R3-TRS) turn out when “GGCUAGAACUAGUGGAUCCCCCGGCGCCCGGCGGCUCGAGCCCGGGUAAGUGUAAGUAGUCUGCAUGCCGCCGGGCGCCAUGCCUGCAGGUCGACUCUAGAAAACAUG” was run?
Answer: 1.93 log2 enrichment (interaction score)

Question: And the binding signal (PUM1 PUF domain R3-MWP)?
Answer: 5.07 log2 enrichment (interaction score)

Question: What about the binding signal (PUM1 PUF domain R3-LYL) of the same sequence?
Answer: 4.81 log2 enrichment (interaction score)

Question: And the binding signal (PUM1 PUF domain R3-RRG)?
Answer: 0.28 log2 enrichment (interaction score)
